The antibiotic and cytotoxicity screens of Wong et al. (2023)
Hit rate of the full screen: of about 39,000 compounds, about 1,500 (3.8%) were called active. Only a selection was taken, and actives are over-represented in it overall.

test system: HSkMC (human skeletal muscle cells); assay: cytotoxicity call (relative viability < 0.9); settings: 10 µM

SMILES	cytotoxicity call
Cc1ccc(S(=O)(=O)N(C)C[C@@H]2Oc3ccc(NS(=O)(=O)c4cn(C)cn4)cc3C(=O)N([C@H](C)CO)C[C@@H]2C)cc1	inactive
COc1ccc(S(=O)(=O)N(C)C[C@H]2OCCCC[C@H](C)Oc3ccc(NC(=O)C4CCCCC4)cc3C(=O)N([C@H](C)CO)C[C@@H]2C)cc1	inactive
Cc1ccc(S[C@]2(C(=O)NCCN3CCOCC3)CC(=O)N(Cc3ccccc3Cl)[C@@H]2c2ccc(CO)cc2I)cc1	inactive
O=C(CCCCCCC(=O)Nc1ccc([C@H]2C[C@H](c3ccccc3)O[C@H](c3cccc(Oc4ccccc4)c3)O2)cc1)NO	inactive
Cc1cc(C(=O)Nc2cccc3c2O[C@@H](CN(C)Cc2ccc(Oc4ccccc4)cc2)[C@H](C)CN([C@H](C)CO)C3=O)n(C)n1	inactive
CC(C)(C)C1CCC(OC[C@@H](O)CN2CCC(CN3C(=O)c4cccc5cccc(c45)C3=O)CC2)CC1 (some centres not stated)	active
C[C@@H]1CN([C@@H](C)CO)C(=O)Cc2cc(NS(=O)(=O)c3ccc(Cl)cc3)ccc2O[C@H]1CN(C)Cc1ccc(Oc2ccccc2)cc1	active
C[C@@H]1CCCCO[C@@H](CN(C)Cc2ccc(C(F)(F)F)cc2)[C@H](C)CN([C@@H](C)CO)C(=O)c2cc(NC(=O)NC3CCCCC3)ccc2O1	inactive
C[C@@H]1CN([C@H](C)CO)C(=O)c2cccc(NC(=O)Nc3cccc4ccccc34)c2O[C@@H]1CN(C)S(=O)(=O)c1ccc(F)cc1	inactive
C[C@@H]1CN([C@@H](C)CO)C(=O)Cc2cc(NC(=O)Cc3ccccc3)ccc2O[C@H]1CN(C)Cc1ccc(C(F)(F)F)cc1	inactive
C[C@H](CO)N1C[C@H](C)[C@@H](CN(C)CC2CCCCC2)Oc2c(NC(=O)Nc3ccc(C(F)(F)F)cc3)cccc2C1=O	active
COc1ccc(NC(=O)N(C)C[C@@H]2Oc3c(NS(C)(=O)=O)cccc3C(=O)N([C@@H](C)CO)C[C@H]2C)cc1	inactive
COc1ccc(cc1)CN1CC[C@]2(CC1)CN([C@@H](CO)c1[nH]c3cc(ccc3c12)OC)C(=O)Nc1ccc(cc1)F	inactive
CC(C)NC(=O)N(C)C[C@@H]1OCc2cnnn2CCCC(=O)N([C@@H](C)CO)C[C@@H]1C	inactive
CC(C)CC#Cc1ccc2c(c1)O[C@@H](CN(C)S(=O)(=O)c1cccc(F)c1)[C@@H](C)CN([C@@H](C)CO)S2(=O)=O	inactive
C[C@H]1CN([C@@H](C)CO)S(=O)(=O)c2ccc(C#CC3CC3)cc2O[C@H]1CN(C)C(=O)c1cccc(F)c1	inactive
C[C@H](CO)N1C[C@H](C)[C@@H](CN(C)Cc2ccc(-c3ccccc3)cc2)Oc2c(NC(=O)c3nc4ccccc4s3)cccc2C1=O	inactive
C[C@H]1CN([C@@H](C)CO)C(=O)c2cc(NC(=O)Nc3ccc(C(F)(F)F)cc3)ccc2O[C@H]1CN(C)Cc1ccc(Oc2ccccc2)cc1	active
O=C(C[C@H]1C[C@@H]2c3cc(NS(=O)(=O)c4ccc(F)cc4)ccc3O[C@@H]2[C@@H](CO)O1)N1CCOCC1	inactive
C[C@@H]1CN([C@H](C)CO)C(=O)Cc2cc(NC(=O)Nc3cccc4ccccc34)ccc2O[C@@H]1CN(C)Cc1ccncc1	inactive
COc1ccc(CN(C)C[C@H]2Oc3ccc(NC(=O)Nc4ccc(C(F)(F)F)cc4)cc3CC(=O)N([C@H](C)CO)C[C@H]2C)cc1	active

SMILES	cytotoxicity call
Cn1c(=O)c2c(ncn2C[C@@H](O)CO)n(C)c1=O	inactive
O=C(Nc1cccc2cccnc12)[C@@H]1[C@H](c2ccc(I)cc2)CC(=O)N1C(=O)OCc1ccccc1	inactive
O=C(O)[C@H]1C[C@H]2C(=O)NCC(=O)N2[C@H]1c1ccc(O)cc1	inactive
C[C@H]1CCCCO[C@H](CN(C)Cc2ccc(Cl)c(Cl)c2)[C@@H](C)CN([C@@H](C)CO)C(=O)c2cc(NC(=O)c3ccccc3)ccc2O1	active
CCCC(=O)Nc1ccc2c(c1)C(=O)N(C)C[C@@H](OC)[C@@H](C)CN(Cc1ccc(-c3ccccn3)cc1)[C@@H](C)CO2	inactive
O=C(C[C@H]1C[C@@H]2c3cc(NC(=O)Nc4ccc(C(F)(F)F)cc4)ccc3O[C@@H]2[C@@H](CO)O1)NCc1ccc(Cl)cc1	inactive
C[C@@H]1CN([C@H](C)CO)C(=O)c2cc(NC(=O)NC3CCCCC3)ccc2O[C@@H]1CN(C)Cc1ccc(C(F)(F)F)cc1	inactive
COc1ccc(CN(C)C[C@@H]2Oc3ccc(NC(=O)Nc4cccc5ccccc45)cc3CC(=O)N([C@H](C)CO)C[C@@H]2C)cc1	inactive
C[C@H]1CN([C@@H](C)CO)C(=O)Cc2cc(NC(=O)Cc3cn(C)c4ccccc34)ccc2O[C@H]1CN(C)Cc1ccc(C(F)(F)F)cc1	inactive
C[C@@H]1CCCCO[C@H](CN(C)Cc2ccc(Cl)c(Cl)c2)[C@@H](C)CN([C@@H](C)CO)C(=O)c2cc(NC(=O)Nc3ccc4c(c3)OCO4)ccc2O1	inactive
Nc1nc(=O)c2[nH]c(=O)cnc2[nH]1	inactive
Cc1ccc(S(=O)(=O)Nc2ccc3c(c2)C(=O)N([C@@H](C)CO)C[C@H](C)[C@@H](CN(C)Cc2ccc(Cl)c(Cl)c2)OCCCC[C@H](C)O3)cc1	active
C[C@@H]1CN([C@@H](C)CO)S(=O)(=O)c2ccc(-c3cncnc3)cc2O[C@H]1CN(C)C(=O)C1CCCCC1	inactive
CC1CC(OC(=O)c2ccccc2O)CC(C)(C)C1 (configuration not stated)	active
C[C@H]1CN([C@@H](C)CO)C(=O)c2cc(NC(=O)Cc3cn(C)c4ccccc34)ccc2O[C@@H]1CN(C)S(C)(=O)=O	inactive
COc1ccc(S(=O)(=O)Nc2cccc3c2O[C@@H](CN(C)C(=O)Nc2c(C)noc2C)[C@@H](C)CN([C@H](C)CO)C3=O)cc1	inactive
C[C@H](CO)N1C[C@H](C)[C@H](CN(C)C(=O)Nc2ccc(C(F)(F)F)cc2)Oc2c(NS(=O)(=O)c3ccc(Cl)cc3)cccc2C1=O	active
CC(C)NC(=O)N(C)C[C@@H]1Oc2ccc(NC(=O)CCN3CCOCC3)cc2CC(=O)N([C@@H](C)CO)C[C@@H]1C	inactive
C[C@H]1CN([C@@H](C)CO)S(=O)(=O)c2ccc(/C=C/c3ccccc3)cc2O[C@@H]1CN(C)C(=O)CN1CCOCC1	inactive
C[C@@H](NC(=O)C[C@H]1C=C[C@H](NC(=O)CN2CCOCC2)[C@H](CO)O1)c1ccccc1	inactive
C[C@H](CO)N1C[C@H](C)[C@H](CN(C)Cc2cccc(C(F)(F)F)c2)OCc2ccccc2-c2ccccc2C1=O	inactive

SMILES	cytotoxicity call
Cc1ccc(Nc2nnc(-c3ccccc3)c3ccccc23)cc1	inactive
C[C@@H]1CN([C@@H](C)CO)C(=O)c2cccc(NS(C)(=O)=O)c2O[C@@H]1CN(C)S(=O)(=O)c1cccs1	inactive
COCC(=O)N(C)C[C@@H]1Oc2cc(C#CC(C)(C)O)ccc2S(=O)(=O)N([C@H](C)CO)C[C@H]1C	inactive
CCCC#Cc1cnc2c(c1)C(=O)N([C@@H](C)CO)C[C@@H](C)[C@H](CN(C)S(=O)(=O)c1cccc(OC)c1)O2	inactive
CCOC(=O)c1ccc(N)cc1	inactive
O=C1N(Cc2ccccc2)Cc2ccccc2[C@H]2OC(c3ccc(OCCCO)cc3)=N[C@@]12Cc1ccccc1	inactive
COc1cccc(NC(=O)N2C[C@@H](O)COC[C@@H]3O[C@@H](CC(=O)NCc4ccccc4F)CC[C@H]32)c1	inactive
COc1cc(CN2CCC(C(=O)N[C@@H](c3ccc(F)cc3)c3ccc4ccccc4n3)CC2)cc(OC)c1	inactive
C[C@H](O)C#Cc1ccc2c(c1)O[C@@H](CN(C)C(=O)Nc1ccccc1)[C@@H](C)CN([C@H](C)CO)S2(=O)=O	inactive
C[C@H](CO)N1C[C@H](C)[C@@H](CN(C)S(=O)(=O)c2cn(C)cn2)Oc2c(NC(=O)c3ccc(-c4nccs4)cc3)cccc2C1=O	inactive
CC(C)NC(=O)N(C)C[C@H]1Oc2ccc(NC(=O)c3ccncc3)cc2CC(=O)N([C@H](C)CO)C[C@H]1C	inactive
C[C@@H]1CN([C@H](C)CO)C(=O)c2cc(NC(=O)Nc3ccc(F)cc3)ccc2O[C@@H]1CN(C)C(=O)Nc1cccc2ccccc12	active
COc1ccc2c3c([nH]c2c1)[C@@H](CO)N(C[C@]13CN(C1)S(=O)(=O)C)C(=O)C1CCOCC1	inactive
COC(CN(C)C(=O)c1cn(C)c2ccc(S(=O)(=O)N3CCOCC3)cc2c1=O)OC	inactive
CC(C)NC(=O)N(C)C[C@H]1Oc2ccc(NC(=O)CCCN(C)C)cc2C(=O)N([C@H](C)CO)C[C@@H]1C	inactive
C[C@H]1CN([C@@H](C)CO)C(=O)c2cc(NS(C)(=O)=O)ccc2O[C@@H]1CN(C)S(=O)(=O)c1ccc(Cl)cc1	inactive
C[C@H](CO)N1C[C@H](C)[C@H](CN(C)C(=O)Nc2ccc(C(F)(F)F)cc2)Oc2c(NC(=O)Nc3ccccc3)cccc2C1=O	inactive
C[C@@H]1CCCCO[C@H](CN(C)Cc2ccncc2)[C@@H](C)CN([C@H](C)CO)C(=O)c2cc(NC(=O)NC3CCCCC3)ccc2O1	inactive
O=C(O[C@@H]1O[C@@H]2COC(=O)c3cc(Oc4c(C(=O)O)cc(O)c(O)c4O)c(O)c(O)c3-c3c(cc(O)c(O)c3O)C(=O)O[C@H]2[C@H](OC(=O)c2cc(O)c(O)c(O)c2)[C@H]1OC(=O)c1cc(O)c(O)c(O)c1)c1cc(O)c(O)c(O)c1	inactive
CCCN(C)C[C@H]1OCCCC[C@@H](C)Oc2ccc(NC(=O)C3CCCCC3)cc2C(=O)N([C@H](C)CO)C[C@@H]1C	inactive
